Screens deposited in PubChem by Broad Institute.
MITF act – activators of MITF-driven TRPM1 promoter reporter, primary screen, cell-based, SK-MEL-5, luciferase, single point; SK-MEL-5 TRPM1-promoter luciferase, 24 h; % of positive control, neutral wells = 0; activation, % at 12.5 µM; 0.75% of 300,000 active; AID 588334, 2011;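 active = mean activation of at least 80% with every replicate also reaching 80%; inconclusive = mean reaches 80% but some replicate falls short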;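 note: 0% = neutral control wells and 100% = parthenolide positive control wells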
AF4-AF9 inh – inhibitors of AF4 peptide binding to AF9, primary screen, biochemical, AlphaScreen, biotin-AF4 peptide, FLAG-AF9, single point. Protein AF-9 (Homo sapiens), P42568. inhibition, % at 10 µM. 0.47% of 350,000 active;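 active = every replicate reaching a set inhibition limit, whatever the replicate mean, cut at about 25% in these data; inconclusive = mean inhibition reaches that limit but some replicates miss it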;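 note: 0% = plate neutral control median and 100% = total signal loss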
Target sequence (P42568 whole entry, looked up): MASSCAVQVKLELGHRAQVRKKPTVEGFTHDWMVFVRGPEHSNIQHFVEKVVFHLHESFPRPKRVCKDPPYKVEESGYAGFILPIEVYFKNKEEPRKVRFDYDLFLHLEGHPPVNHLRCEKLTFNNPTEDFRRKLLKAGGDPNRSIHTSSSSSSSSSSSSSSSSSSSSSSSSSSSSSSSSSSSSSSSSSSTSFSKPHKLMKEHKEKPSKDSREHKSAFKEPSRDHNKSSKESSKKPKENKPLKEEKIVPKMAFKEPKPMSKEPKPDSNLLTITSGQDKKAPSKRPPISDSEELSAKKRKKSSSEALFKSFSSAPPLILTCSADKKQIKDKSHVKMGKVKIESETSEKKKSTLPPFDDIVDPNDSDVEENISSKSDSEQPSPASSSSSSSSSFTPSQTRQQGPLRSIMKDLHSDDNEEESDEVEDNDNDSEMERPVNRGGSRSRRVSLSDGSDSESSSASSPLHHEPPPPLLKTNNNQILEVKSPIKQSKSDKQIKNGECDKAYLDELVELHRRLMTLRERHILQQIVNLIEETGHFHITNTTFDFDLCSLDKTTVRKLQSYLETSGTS
Wnt bcat act – Wnt/beta-catenin pathway activators, primary screen, cell-based, plate reader, single point. activation, % at 9.35 µM. 1.2% of 300,000 active. Wnt/beta-catenin reporter cell assay, activator; in the data active = activation above about 30%, passing the limit was not always enough; inconclusive = no clear call, values can overlap the other calls;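 note: 0% = neutral control wells and 100% = positive control wells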
esBAF inh – Bmi1 luciferase reporter increase in mESCs, primary screen, esBAF inhibitor project, mouse ES cells, Bmi1 luciferase knock-in, single point | 24 h; 100% = twice the neutral-well signal | reporter increase, % at 12.5 µM | 2% of 350,000 active | AID 602393, 2012; in the data active = activation above about 40%; inconclusive = no clear call, values can overlap the other calls;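 note: 0% = median of the plate's neutral control wells and 100% = double that signal; a rise in the Bmi1 reporter signal indicates esBAF inhibition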
rRNA inh HTS – reduced GFP signal of wild-type E. coli, primary screen, bacterial rRNA inhibitor project, GFP/RFP fluorescence, OD600, single point; GFP signal change (wild-type ribosome), % (concentration not given with the values); AID 720706, 2013; E. coli WT GFP vs humanized-ribosome RFP mutants, 24 h; stronger effect = lower value; DMSO median 0, no signal -100; 1.6% of 350,000 active;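 active = significant combined selectivity score with lowered wild-type GFP, culture density cut under 30%, mutant RFP and density less affected; inactive = any of these conditions unmet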
The depositor's hits bear a star; ? = inconclusive; . = no result shown. Rows were chosen to be rich in hits. Some 3.7% of all compounds tested hit in one or more screens of this group.

SMILES	MITF act	AF4-AF9 inh	Wnt bcat act	esBAF inh	rRNA inh HTS
CCN(CC1CCCO1)C(=O)c1cc(COc2cc(C)c(Cl)c(C)c2)on1 (stereo not drawn)	90*	1	30	84*	-1
C(=NN1CCCCCC1)c1ccc2c(c1)OCO2	23	4	33*	19	6
COc1ccc(-c2nc3ccc(C(=O)NCC(OC)OC)cc3nc2-c2ccc(OC)c(OC)c2)cc1OC	17	-2	1	4	8
O=C(Nc1cccc(Cl)c1N1CCCC1)c1ccc([N+](=O)[O-])o1	-22	4	2	-3	1
CCN(CC)c1ccc(C=C2SC(=S)NC2=O)cc1	6	-2	-3	.	-12
CC(=O)c1ccc(NC(=O)CSc2nccn2CCc2ccccc2)cc1	52	.	25	78*	.
Cc1ccc(OCCn2cnc3ccccc3c2=O)c([N+](=O)[O-])c1	61	1	41*	92*	1
CCN(CC)C(=S)SCC(=O)c1ccccc1	.	.	.	55*	.
O=C(Nc1nccs1)c1ccc(-c2ccc(Cl)cc2Cl)o1	8	-7	-1	.	13
Fc1cccc(CSc2ncnc3c2ncn3C2CCCCO2)c1 (stereo not drawn)	98*	5	-1	83*	-36
Cc1noc(C)c1NC(=O)Nc1ccc2c(c1)C(=O)N([C@@H](C)CO)C[C@H](C)[C@H](CN(C)C(=O)NC1CCCCC1)O2	.	-1	.	-3	5
O=S(=O)(c1ccccc1)N1CCc2ccccc2C1	.	0	-1	-12	2
CN1CCN(Cc2ccc(Sc3ccc(Cl)cc3)c([N+](=O)[O-])c2)CC1	-1	21	-4	.	-34
COc1ccc(NC(=S)N=Nc2c(O)[nH]c3ccccc23)cc1	-7	0	15	23	-47*
COc1ccc(-c2nc(-c3ccc(Br)o3)no2)cc1	29	-1	4	-12	1
N#CCc1ccc(OC(=O)Nc2ccccc2)cc1	3	-3	3	19	20
CCc1ccc(/C=N/Nc2ncnc3nc[nH]c23)cc1	62	1	53*	8	-3
COc1ccc(C(=O)Nc2cccc(C)c2)cc1	.	.	58*	14	11
O=S(=O)(c1ccccc1)N1CCN=C1SCc1cccc(Cl)c1	-10	1	-1	.	-23*
CC(C)c1ccc(N=C2N=C(N)c3ccccc32)cc1	-1	-1	49*	.	-7
Cc1ccc(NC(=O)c2ccc(NCCCN3CCC(C)CC3)c([N+](=O)[O-])c2)c(C)c1	-1	-1	-1	6	-2
CCCC(=O)Nc1nnc(/C=C/c2ccccc2)s1	20	-1	3	40	0
CC(C)CCNCC(O)CON=C1c2ccccc2-c2ccccc21 (stereo not drawn)	15	27*	-1	.	-60
CC(=O)c1cnc2cc(-c3cccc(Br)c3)nn2c1C	56	-4	14	50*	10
CSc1nc2ccc(NC(=O)c3ccc(Cl)s3)cc2s1	.	-8	26	50*	4
SMILES	MITF act	AF4-AF9 inh	Wnt bcat act	esBAF inh	rRNA inh HTS
COc1ccccc1CN(C)C(=O)c1ccc(COc2ccccc2)cc1	24	6	0	4	10
Cc1cnc(C(=O)Nc2nnc(C(C)C)s2)cn1	.	.	32*	6	.
CC1Cc2cc(/C(O)=C3/C(=O)C(=O)N(CCN4CCOCC4)C3c3cccc(O)c3)ccc2O1 (stereo not drawn)	.	.	10	23	.
COCC(=O)N1C[C@H](C)[C@H](OC)CN(C)C(=O)c2cc(NC(=O)c3cc(C)on3)ccc2OC[C@H]1C	.	-3	.	-4	2
COc1ccc(C(O)c2nc(-c3ccc4ccccc4c3)cs2)cc1 (stereo not drawn)	.	-6	1	58*	1
COc1ccc(-c2noc(C3CCCN(S(=O)(=O)c4ccc(C)c(Cl)c4)C3)n2)cc1OC (stereo not drawn)	-12	.	.	.	.
O=C(Nc1ccc(CN2CCOCC2)cc1)c1ccc(Cl)cc1Cl	15	-7	1	11	1
COc1ccccc1OCCCOc1ccc([N+](=O)[O-])cc1Cl	.	.	-2	56*	.
CN(C)c1ccc(Nc2nc(N)c([N+](=O)[O-])c(N3CCOCC3)n2)cc1	5	30*	0	.	-8
Cc1ccc(N2CN(Cc3ccco3)CNC2=S)cc1	-4	-1	36*	.	12
O=C(Nc1cccc(F)c1)N1C[C@@H]2[C@H](c3ccccc31)[C@H](CO)N2C(=O)c1ccccc1F	.	-1	.	0	-5
Cc1ccc(NC(=O)c2ccccn2)c(Br)c1	33	-1	37*	.	2
O=C(N/N=C/c1c[nH]c2ccccc12)C1CC1c1ccccc1 (stereo not drawn)	-9	-14	0	.	-28*
Cc1ccc(-c2csc(NC(=O)c3ccco3)n2)cc1C	.	-3	41*	47*	-18
CCCCOc1ccc(N2CC(C(=O)NCc3ccco3)CC2=O)cc1 (stereo not drawn)	2	-4	3	6	-5
Cc1ccc(NC(=O)CCOc2ccccc2)cc1	90*	0	24	56*	13
O=C(c1cc2ccccc2oc1=O)N(Cc1ccco1)C1CCS(=O)(=O)C1 (stereo not drawn)	75	.	.	82*	.
COC(=O)C1=CN(c2ccc(OC)cc2OC)C(N)=C(C#N)C1c1ccc(OC)cc1 (stereo not drawn)	.	0	-1	.	-26*
O=C(NCC1CC1)c1cccs1	.	-2	0	.	11
COc1ccc(N2CCN(C(=O)c3ccc(NS(=O)(=O)c4ccc(F)cc4)cc3)CC2)cc1	10	.	1	24	.
O=C(Nc1cccc(S(=O)(=O)N2CCCCCC2)c1)c1ccc(Cl)nc1	7	3	-4	3	-11
O=C(CN1N=C(c2ccccc2)CCC1=O)NCc1cccs1	-4	7	1	.	9
CCOC(=O)c1ccc(-c2ccc(CO)o2)cc1	.	.	45*	38	.
O=c1c2ccccc2cnn1CCOc1cccc(Br)c1	-2	-2	21	49*	0
Cc1ccc(-c2cc(C(=O)NC3=NCCS3)c3ccccc3n2)cc1C	45	.	40*	.	.
SMILES	MITF act	AF4-AF9 inh	Wnt bcat act	esBAF inh	rRNA inh HTS
O=C(CC(C(=O)O)c1ccccc1)c1cccs1 (stereo not drawn)	.	-10	0	.	9
CCN(CC)c1ccc2cc(C(C)=O)c(=O)oc2c1	12	.	28	.	7
O=C(Nc1ccc2nsnc2c1)c1cccs1	-7	.	9	.	.
COc1ccccc1CC(=O)Nc1ccc(NC(=O)c2cccs2)cc1	31	0	-1	12	1
CCCN(C)C[C@H]1Oc2cc(-c3ccccc3C)ccc2S(=O)(=O)N([C@@H](C)CO)C[C@H]1C	.	.	.	-8	-1
Cn1nnnc1SCCNC(=O)C1CCC(=O)N(CCc2cccc(F)c2)C1 (stereo not drawn)	-4	-4	1	3	0
O=C(NN=C1CCCC1)c1n[nH]c2c1CCC2	21	-1	2	.	15
